dFosB activator: mouse delta FosB homodimer activation; P13346; purified delta FosB, TAMRA-CDK5 oligo fluorescence polarization; percent of positive-control signal above neutral wells; activation, % at 25 µM; actives 0.99% (n = 340,000); AID 493131;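 active = mean activation above about 17%, with every replicate also reaching it, limit read from the data, passing the limit was not always enough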
Bfl-1 A1 inh: inhibitors of the anti-apoptotic protein A1, read as caspase activation. actives 0.066% (n = 330,000). MEF A1-2A-BIM cells, Caspase-Glo 3/7 luminescence, 3 h; percent of clofoctol response, vehicle zero. caspase activation, % (test concentration not listed);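 active = over half of replicate activation scores above 10%, or exactly half above 10 with the replicate mean above 10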
INS-1E GSIS act: GLuc luminescence reporter in INS-1E cells, primary screen for activators of glucose-dependent secretion of insulin | INS-1E GLuc reporter insulin secretion, 2-3 h | activation, % at 16.6 µM | actives 0.61% (n = 370,000);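 active = lowest replicate activation of at least 40%, so every replicate reaches that level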;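 also: 0% = median of neutral control wells and 100% = median of IBMX positive control wells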
Neddylation inh: blocks human cullin neddylation; P61081+Q13564; TR-FRET cullin neddylation, biochemical; inhibition, % at 25 µM; actives 0.58% (n = 360,000); AID 651699; in the data active = inhibition above about 36%
Vif inh: HIV Vif inhibition; HEK293T cells, Vif self-association by quenched fluorescence, imaging, 24 h; inhibition, % at 7.49 µM; actives 0.35% (n = 340,000); AID 602346; in the data active = inhibition above about 50%, passing the limit was not always enough
Neddyl conf: cullin neddylation inhibition, confirmation | shares compounds with Neddylation inh | TR-FRET cullin neddylation biochemical assay | calls only at 25 µM | actives 13% (n = 1,800) | AID 652217; in the data active = inhibition above about 40%;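 also: neddylation substrate is the cullin 1 ring ligase complex with SKP2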
Active calls of the source: *; i = inactive; nt = not tested or not shown; + = active, no number. Compounds with a hit are over-represented: about 1.9% of the library has one in this group of screens.

SMILES | dFosB activator | Bfl-1 A1 inh | INS-1E GSIS act | Neddylation inh | Vif inh | Neddyl conf
COc1cccc(C(=O)Nc2nnc(-c3ccccc3)s2)c1 | -5.8 | -6.4 | 14.4 | -26.9 | nt | nt
COC(=O)C(C(C)C)N1CCc2c(C)nc3c(C#N)cnn3c21 (stereo not drawn) | -3.0 | 0.4 | 16.3 | 46.7* | 1.3 | +
COc1ccc2c(C(=O)CN3CCSCC3)c[nH]c2c1 | -5.2 | -0.2 | 10.6 | 38.7* | -0.1 | i
COc1ccc(S(=O)(=O)N(C)C[C@H]2OCc3cn(nn3)CCCC(=O)N([C@H](C)CO)C[C@H]2C)cc1 | nt | nt | 4.5 | nt | nt | nt
CC(C)(C)C1c2[nH]c3ccccc3c2CCN1Cc1cccc(OCCO)c1 (stereo not drawn) | -4.9 | -0.3 | -3.2 | 52.1* | -3.7 | i
CCN(CC)c1ccc(/C=N\NC(N)=O)cc1 | -2.2 | 1.8 | 20.4 | 40.2* | 15.1 | i
Cc1cc(Nc2nc3c(c(=O)n(C)c(=O)n3C)n2C)n(-c2ccc(Cl)cc2)n1 | 8.1 | -0.6 | nt | 39.6* | -3.4 | i
CN(c1ccccc1)S(=O)(=O)c1cccc(NC(=O)C2=NN(c3ccccc3)C(=O)CC2)c1 | 2.8 | 0.2 | -8.8 | 45.3* | -3.8 | i
CO[C@@H]1CN(C)C(=O)c2cc(NC(=O)Nc3ccccc3)ccc2OC[C@@H](C)N(CC2CC2)C[C@@H]1C | nt | nt | -2.9 | nt | nt | nt
CC(=O)Nc1cc(-c2ccc(C(=O)N3CCOCC3)cc2)cn2c(-c3ccc(S(C)(=O)=O)cc3)cnc12 | nt | nt | -1.7 | 45.0* | 1.3 | i
COc1ccc(NC(=O)c2cc(S(=O)(=O)N3CCCC3)ccc2OC)cc1 | -7.1 | 0.6 | -4.9 | 4.5 | -5.1 | nt
CCc1c(C)c2ccc(OC(C)C(=O)NC(Cc3c[nH]c4ccc(O)cc34)C(=O)O)c(C)c2oc1=O (stereo not drawn) | -3.5 | -0.9 | -12.1 | 46.0* | 15.8 | +
COc1ccc2oc(C(=O)OCC(=O)N(C)Cc3ccccc3)c(C)c2c1 | -18.6 | 0.0 | -4.1 | nt | -5.1 | nt
C/C=C1\COC(C(=O)NCc2ccccc2)(C(F)(F)F)C=C1C=C1CCCCC1 (stereo not drawn) | 3.8 | 0.9 | 140.9* | -20.7 | -9.1 | nt
CN1CCC(C(=O)N2CCCC(C(=O)c3ccc4c5c(cccc35)CC4)C2)CC1 (stereo not drawn) | -7.4 | -0.2 | 3.5 | 41.1* | nt | i
C[C@@H]1CN([C@@H](C)CO)S(=O)(=O)c2ccc(C3=CCCCC3)cc2O[C@@H]1CN(C)C(=O)C1CCCCC1 | nt | nt | -16.2 | nt | nt | nt
COc1ccc(Nc2nc(-c3ccncc3)nc3ccccc23)cc1 | -1.2 | -0.5 | 20.2 | 43.4* | -1.6 | i
C[C@@H]1CCCCO[C@H](CN(C)Cc2ccccc2)[C@H](C)CN([C@H](C)CO)C(=O)c2cc(NC(=O)Cc3ccccc3)ccc2O1 | nt | nt | -20.4 | nt | nt | nt
CCOC(=O)c1cc2c(=Cc3ccc(N(C)C)cc3)c3ccccc3n2[n+]1C | 45.7* | nt | -20.0 | -95.2 | -10.6 | nt
Cc1cccc(-c2n[nH]c(=S)n2/N=C/C=C/c2ccco2)c1 | -7.7 | 0.5 | -9.7 | 59.6* | -8.2 | i
COc1ccc(OC)c2[nH]c(=O)c(CCNC(=O)c3ccc4c(c3)OCO4)cc12 | -4.9 | 0.6 | -2.2 | 40.8* | -4.7 | i
COc1cc(C(=O)NCc2ccc(-c3nc4ccccc4s3)cc2)cc(OC)c1OC | -10.4 | -1.9 | nt | -43.2 | -1.3 | nt
CCCn1c(SCC(=O)N2N=C3/C(=C/c4ccc(OC)cc4)CCCC3C2c2ccc(OC)cc2)n[nH]c1=O (stereo not drawn) | -9.6 | 0.2 | -19.3 | 46.8* | -5.7 | i
CCc1nnc(NC(=O)CSc2nnc3nc(C)cc(C)n23)s1 | -4.1 | -0.5 | 43.3* | 23.3 | -11.6 | nt
CCS(=O)(=O)N1CC2(CN[C@@H](CO)c3c2c2ccc(OC)cc2n3C)C1 | nt | nt | 16.3 | nt | nt | nt
SMILES | dFosB activator | Bfl-1 A1 inh | INS-1E GSIS act | Neddylation inh | Vif inh | Neddyl conf
Cc1noc(C)c1NC(=O)Nc1ccc2c(c1)C(=O)N([C@H](C)CO)C[C@@H](C)[C@H](CN(C)S(=O)(=O)c1cn(C)cn1)OCCCC[C@@H](C)O2 | nt | nt | 3.4 | nt | nt | nt
CO[C@H](CN(C)S(=O)(=O)c1cccc(Cl)c1)[C@H](C)CN([C@@H](C)CO)S(=O)(=O)c1cccc(Cl)c1 | nt | nt | -11.1 | nt | nt | nt
c1ccc(Cn2c(SCc3cn4cccnc4n3)nnc2-c2ccco2)cc1 | -2.8 | -0.6 | nt | 37.1* | 7.8 | i
O=C(NC1CCCCC1)N(CCN1CCOCC1)Cc1cc2cc3c(cc2[nH]c1=O)OCCO3 | -2.3 | 0.0 | nt | 46.9* | -3.8 | +
C[C@H]1CN(C)C(=O)c2cc(NS(C)(=O)=O)ccc2O[C@@H]1CN(C)S(C)(=O)=O | nt | nt | -3.1 | nt | nt | nt
CS(=O)(=O)N(Cc1ccc(Cl)cc1)c1ccc(C(=O)NCCC2=CCCCC2)cc1 | 0.1 | 2.4 | 79.9* | 1.1 | 5.2 | nt
Cc1cc(=O)oc2cc(OCC(=O)Nc3c(C)n(C)n(-c4ccccc4)c3=O)c(Cl)cc12 | 2.7 | nt | 0.2 | 40.5* | -12.8 | i
CCc1ccc(N(C(=O)c2snc(C(N)=O)c2N)C(C(=O)NC2CCCC2)c2ccco2)cc1 (stereo not drawn) | 7.8 | -1.0 | 7.4 | 40.6* | 16.2 | i

High-throughput results: PubChem, several laboratories
